PubChem BioAssay AID720596 (The Scripps Research Institute Molecular Screening Center, 2013)
“And” between values parts separate entries of the source, which are not always exact repeats. Equal entries are not always repeated. Among all 370,000 compounds or so, about 1,600 (0.43%) were called active. What follows is part of a selection rich in actives, with near analogues and random picks from the rest. A number with no mark means an inactive call. Cut-off read from the data, not from the text of the source: active = inhibition above about 24%; inactive = the rest.

These compounds were tested against Major prion protein (Homo sapiens) (UniProt P04156) (assay: inhibitors of human cell surface prion protein PrPC, primary screen, cell-based, TR-FRET (AID 720596; note: 0% = median of the test wells and 100% = reference compound wells)). Details: TR-FRET read-out, at 13.8 µM, hits give high values.
Compound `Nc1[nH]c(C(=O)c2ccc(Br)cc2)c(-c2ccc3c(c2)OCO3)c1C(=O)NCCc1c[nH]c2ccccc12` has an inhibition of -5.16%. `O=C(COC(=O)c1cnccn1)Nc1ccc(Cl)cc1C(F)(F)F` showed an inhibition of 5.86%. With `COc1ccc(S(=O)(=O)N2CCOCC2)cc1NC(=O)CSc1ncnc2ccccc12` the inhibition was 47.3% (active). For `O=C(COC(=O)CNS(=O)(=O)c1ccc(F)c(F)c1F)NC1CCCC1`, the inhibition was -0.54%. `COc1cccc(NC(=S)C(C#N)=C2N(C)c3ccccc3N2C)c1` gave an inhibition of -1.55%. In the case of `CCCOc1ccc(C2C(C(=O)c3ccc(C)o3)=C(O)C(=O)N2CCCn2ccnc2)cc1` (centres undefined), the inhibition is reported as 39.3% (active). For `COc1ccc(C(=O)N2CCCCC2c2cc(C(=O)Nc3ccc(F)c(Cl)c3)no2)cc1` (centres undefined), the inhibition was -1.86%. `CCCCCn1nnnc1-c1nc2cc3ccccc3cc2[nH]c1=O` gave an inhibition of -2.3%. In the case of `COc1cc(C)c(Cl)cc1S(=O)(=O)n1ccnc1`, the inhibition is reported as -3.46%. Work on `NC(=O)C1CCN(C(=O)c2ccc3c(=O)n(Cc4cccc(Br)c4)c(=S)[nH]c3c2)CC1` yielded an inhibition of 9.5%. For `C[C@H]1CN([C@@H](C)CO)C(=O)c2cc(C3=CCCCC3)cnc2O[C@@H]1CN(C)C(=O)Cc1ccccc1`, the inhibition was -9.73%. With `Cc1cc(C(=O)NN=C/C=C/c2ccco2)n[nH]1` the inhibition was -15.4%. In the case of `Cc1ccc(Cc2cncc(O)c2)cc1S(=O)(=O)O`, the inhibition is reported as -7.2%. Compound `CCc1c(C)nc2cc(C)[nH]n2c1=O` has an inhibition of 1.02%. In the case of `O=C(COC(=O)c1ccccc1SCC(=O)NC1CCCCC1)NC1CCCCC1`, the inhibition is reported as 52.2% (active). Compound `COc1ccc(CN2CCC(c3nc4ccc(Cl)cc4[nH]3)CC2)cc1` has an inhibition of -13.1%. For `Cc1c(C(=O)NCCN(C)C)oc2ccc(S(=O)(=O)N3CCCC3)cc12`, the inhibition was 1.49%. With `COc1ccc(-c2cc(C(F)(F)F)nc(S(C)(=O)=O)n2)cc1OC` the inhibition was 43.6% (active). With `CN(C)CCNC(=O)c1ccc(Cl)c2cc3ccccc3nc12` the inhibition was 34.5% (active). Compound `CC1(c2ccccc2)NC(=O)N(CC(=O)N2CC(=O)Nc3ccccc32)C1=O` (centres undefined) has an inhibition of 1.68%. In the case of `CCCN(C(=O)CSc1nnc(N)s1)c1c(N)n(Cc2ccccc2)c(=O)[nH]c1=O`, the inhibition is reported as -0.1%. `CCOc1ccc(C(CC(=O)O)n2cnnn2)cc1OC` (centres undefined) showed an inhibition of -3.65%. In the case of `N#Cc1c(N)nc2c3c(sc(=N)c2c1N)NC(=O)CC3c1ccccc1Cl` (centres undefined), the inhibition is reported as 31.5% (active). Work on `O/N=C(\C[n+]1ccccc1)c1ccc(Br)cc1` yielded an inhibition of 6.16%. Compound `Cc1nc(CC(=O)NNS(=O)(=O)c2ccc(F)c(Cl)c2)cs1` has an inhibition of -3.65%. `COc1ccc(C[C@H]2CN3C(=NC[C@H]3C)N2CCNC(=O)CCC2CCCCC2)cc1` gave an inhibition of -0.91%. `Cc1sc(NC(=O)C2C3CCC(O3)C2C(=O)O)c(C(=O)OC(C)C)c1-c1ccc(Cl)cc1` (centres undefined) showed an inhibition of 7.78%. `Cc1cccc(CS(=O)(=O)c2ncc(Cl)c(C(=O)Nc3ccc(F)cc3)n2)c1` was tested, and the inhibition was 54.3% (active). `COc1ccc(Cn2cccc(NC(=O)Nc3ccc(C#N)cc3)c2=O)cc1` gave an inhibition of 4.26%. Compound `C=CCOc1cccc(C2C(C(=O)c3ccc(C)o3)=C(O)C(=O)N2CCN2CCOCC2)c1` (centres undefined) has an inhibition of -10.8%. Work on `C=CCn1c(=S)[nH]c2scc(-c3ccco3)c2c1=O` yielded an inhibition of 4.26%. `CCN1CCN(C(=O)C2CCCN(S(=O)(=O)c3ccc(OC)c(OC)c3)C2)CC1` (centres undefined) showed an inhibition of -1.58%. In the case of `CC(=O)N1c2ccc(S(=O)(=O)N3CCCC(C(=O)NCc4ccc(Cl)cc4)C3)cc2CC1C` (centres undefined), the inhibition is reported as 10.5%. For `CCOc1ccc(S(=O)(=O)N(CC(=O)O)c2ccccc2)cc1`, the inhibition was -3.25%. In the case of `O=C(CC(O)(C(F)(F)F)C(F)(F)F)Nc1ccc(Cl)c(Cl)c1`, the inhibition is reported as 64.7% (active). `Cc1cc2ccccc2n1CCNC(=O)COc1ccc2ccccc2c1` was tested, and the inhibition was 45.2% (active). `O=C(Cn1c(-c2cscn2)nc2ccccc21)Nc1ccc(Cl)cc1` showed an inhibition of 16.8%. For `Cc1c(Br)c([N+](=O)[O-])nn1C(C)C(=O)Nc1nccs1` (centres undefined), the inhibition was -4.47%. `Cn1cccc1C1(C(F)(F)F)NCCNC1=O` (centres undefined) showed an inhibition of -0.11%. In the case of `CC1(C)CC(=O)C(C=NCc2cccnc2)=C(O)C1`, the inhibition is reported as 6.76%. `CCN(Cc1ccncc1)C(=S)Nc1ccccc1C` was tested, and the inhibition was 0.38%. `COCC1CCN(C(=O)C2CCC(=O)N(Cc3cccc(C(F)(F)F)c3)C2)CC1` (centres undefined) gave an inhibition of 9.85%. Compound `CCN(CC(=O)NCc1cccs1)C(=O)/C=C/c1ccc(C)cc1` has an inhibition of -4.17%. Compound `Clc1ccc(-c2cc(COc3ccccc3)no2)cc1Cl` has an inhibition of -6.65%. `O=C(Nc1cc(F)cc(F)c1)OC1CCC12CCC(c1ccccc1)CC2` (centres undefined) gave an inhibition of 4.41%. Compound `CCOC(=O)C1CCN(C(=O)C2CCCN(S(=O)(=O)c3ccc(OC)c(Cl)c3)C2)CC1` (centres undefined) has an inhibition of -3.34%. `CCn1c(SCC(=O)Nc2nc(C)cs2)nnc1C(C)NC(=O)c1ccccc1` (centres undefined) showed an inhibition of -3.46%. `CN(C(=O)COC(=O)CCCc1c[nH]c2ccccc12)c1c(N)n(Cc2ccccc2)c(=O)[nH]c1=O` was tested, and the inhibition was 7.89%. `O=C(/C=C/c1cnc2ccccc2n1)NC1CCCCCC1` was tested, and the inhibition was -28.9%. `CC(=O)c1ccc(S(=O)(=O)N(C)CCCC(=O)N(C)Cc2ccccc2F)cc1` gave an inhibition of 3.84%. In the case of `CCCCN(CC)C(=O)C1CCCN(S(=O)(=O)c2cccc3nsnc23)C1` (centres undefined), the inhibition is reported as -27.1%. In the case of `Nc1nc(NC(=O)/C=C/c2ccc(F)cc2)nn1-c1ccccc1`, the inhibition is reported as -4.74%. For `Fc1ccc(COc2ccc(-c3nnco3)cc2)cc1`, the inhibition was 1.45%. `O=C(/C=C/c1cccc([N+](=O)[O-])c1)OCC(=O)N1CCOCC1` gave an inhibition of -2.76%. Work on `COc1ccc(/C=C/CN2CCCC(C(=O)c3cc(F)ccc3F)C2)cc1` (centres undefined) yielded an inhibition of 3.26%. For `CCCc1nc(SCC(=O)Nc2ccc(S(=O)(=O)N(C)C)cc2)c2ccccc2n1`, the inhibition was 52.8% (active). In the case of `O=C(Nc1nnc([C@H]2C[C@H](O)[C@@H](CO)O2)s1)c1cccc(Cl)c1`, the inhibition is reported as -5.24%. Work on `Cc1nnc(SCC(=O)NCc2cccs2)[nH]c1=O` yielded an inhibition of 0.4%. With `Cc1sc2c(c1C)c(=O)n(-c1ccccc1)c1nncn21` the inhibition was -3.5%. For `Fc1ccc2[nH]c3c(N4CCSCC4)ncnc3c2c1`, the inhibition was 40.8% (active). For `COc1ccc(S(=O)(=O)N2CCCC(C(=O)N3CCN(C)CC3)C2)cc1C` (centres undefined), the inhibition was 2.94%. `CCNC(=O)Nc1ccc(S(=O)(=O)Nc2cnc(C)nc2C)cc1` was tested, and the inhibition was -5.43%. Compound `CC(C)(C)NC(=O)c1cccc(NC(=O)Cc2ccc(Br)cc2)c1` has an inhibition of 11%. With `COc1ccc(C)cc1NC(=O)CNCc1cccs1` the inhibition was 0.34%. In the case of `O=C(COC(=O)c1cc2c(s1)CCCC2)NCc1ccccc1Cl`, the inhibition is reported as 0.1%. `N#Cc1c(-c2cccs2)nc(SCC(=O)c2ccc(Br)cc2)[nH]c1=O` was tested, and the inhibition was 49.9% (active). `CN(CCC(=O)Nc1cc(S(=O)(=O)N(C)C)ccc1Cl)CC(=O)Nc1ccc(F)cc1` showed an inhibition of -6.03%. With `CCCCc1nc2cc(C(=O)NCCc3cnn(C)c3)ccc2o1` the inhibition was -7.17%. With `O=c1[nH]c(=O)n(Cc2ccco2)c2c1C(C(F)(F)F)(C(F)(F)F)N=C(c1ccco1)N2` the inhibition was -1.08%. In the case of `O=S(=O)(c1ccccc1)N(Cc1cccc(F)c1)c1ccccc1`, the inhibition is reported as 7.38%. In the case of `C=CCN1C(=O)C2(C(C(=O)OCC)=C(N)Oc3c2c(=O)oc2ccccc32)c2ccccc21` (centres undefined), the inhibition is reported as 8.11%. `O=C(CCCCCN1C(=O)C2C3C=CC(C3)C2C1=O)Nc1ccccc1` (centres undefined) gave an inhibition of 3.7%. In the case of `CSc1ncccc1C(=O)NCc1ccccc1Cl`, the inhibition is reported as -4.63%. `COc1ccc(-n2nnnc2SCc2nc(N)nc(N3CCOCC3)n2)cc1` showed an inhibition of 2.17%. `C=CCN(c1ccccc1C(=O)NCC(=O)OCC)S(=O)(=O)c1ccc(C)cc1` showed an inhibition of 5.82%. `Cc1c(S(=O)(=O)N2CC(C)CC(C)C2)c(=O)n(C)c(=O)n1C` (centres undefined) showed an inhibition of 5.95%. With `COC(=O)Cc1nc2c(N)nc(N)nc2[nH]c1=O` the inhibition was 4.68%. `C#CCSc1nnc(-c2sc3ccccc3c2Cl)o1` showed an inhibition of 3.9%. In the case of `Cc1cc2cc(CNC(=O)c3ccc(S(=O)(=O)N4CCOCC4)cc3)ccc2[nH]1`, the inhibition is reported as 27.4% (active). With `COc1ccc(Cl)cc1NC(=O)COc1ccc2c(c1)OCO2` the inhibition was 0.61%. `CCC(C)NC(=O)c1nn(C)c(=O)c2ccccc12` (centres undefined) was tested, and the inhibition was -2.76%. Work on `CC1=CCC2C(=O)N(c3cccc(C(=O)NC(C)c4ccccc4)c3)C(=O)C2C1` (centres undefined) yielded an inhibition of -1.98%. In the case of `O=C(OCC(=O)N1CCCCC1)c1ccc(OC(F)(F)F)cc1`, the inhibition is reported as 8.76%. Work on `COc1ccccc1NC(=O)COC(=O)CNC(=O)C1CCCCC1` yielded an inhibition of -3.12%. Work on `Cc1sc2ncnc(SCC(=O)NC3CCS(=O)(=O)C3)c2c1C` (centres undefined) yielded an inhibition of 9.26%. `c1ccc(CCC2=NCCn3cccc32)cc1` was tested, and the inhibition was -4.1% and -18.3%. `COc1ccc(-c2cc(C(F)(F)F)nc(SCCC(=O)NCc3ccco3)n2)cc1` showed an inhibition of -0.14%. For `O=C(CCN1CCCO1)N1CCCC(N2CCN(c3cccc(C(F)(F)F)c3)CC2)C1` (centres undefined), the inhibition was 1.86%. Work on `CCN(CC)N=Nc1cccc(NC(C)=O)c1` yielded an inhibition of -7.3%. With `O=C(c1ccc(F)cc1)c1cn(Cc2ccc(F)cc2)c2cc3c(cc2c1=O)OCCO3` the inhibition was 34.4% (active). `CCN(c1ccccc1)S(=O)(=O)c1ccc2[nH]c(=O)[nH]c2c1` showed an inhibition of -6.81%. With `CN(O)C(=S)c1ccccc1` the inhibition was 36.8% (active). With `Cc1ccc(-c2nc3ccccc3c(=O)n2-c2ccc(Br)cn2)cc1` the inhibition was 0.03%. `CN1/C(=C\C=C2\N=C(c3ccc(F)cc3)OC2=O)C(C)(C)c2ccccc21` showed an inhibition of 9.17%.
